Results as given in PubChem BioAssay.
Unmarked numbers belong to inactive results. Active and inactive are the calls of the source.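 How the source made its calls: active means normalized viability below 100% at a tested concentration; inactive means the rest.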

Experiment: drug combination growth inhibition, ovarian cancer – cell-based, oncology-focused library, rucaparib conditional, profiling panel (AID 1508598)
Conditions: patient-derived ovarian cancer cells, CellTiter-Glo viability, 144 h, stronger effect = lower value
[1] = at 0.000305 µM, OCI-C5x cells, with rucaparib 10 µM, 100% = cells with rucaparib alone
[2] = at 0.000305 µM, OCI-C5x cells, without rucaparib
[3] = at 0.000305 µM, OCI-P5x cells, with rucaparib 20 µM, 100% = cells with rucaparib alone
[4] = at 0.000305 µM, OCI-P5x cells, without rucaparib
[5] = at 0.00122 µM, OCI-C5x cells, with rucaparib 10 µM, 100% = cells with rucaparib alone
[6] = at 0.00122 µM, OCI-C5x cells, without rucaparib
[7] = at 0.00122 µM, OCI-P5x cells, with rucaparib 20 µM, 100% = cells with rucaparib alone
[8] = at 0.00122 µM, OCI-P5x cells, without rucaparib
[9] = at 0.00488 µM, OCI-C5x cells, with rucaparib 10 µM, 100% = cells with rucaparib alone
[10] = at 0.00488 µM, OCI-C5x cells, without rucaparib
[11] = at 0.00488 µM, OCI-P5x cells, with rucaparib 20 µM, 100% = cells with rucaparib alone
[12] = at 0.00488 µM, OCI-P5x cells, without rucaparib
[13] = at 0.0195 µM, OCI-C5x cells, with rucaparib 10 µM, 100% = cells with rucaparib alone
[14] = at 0.0195 µM, OCI-C5x cells, without rucaparib
[15] = at 0.0195 µM, OCI-P5x cells, with rucaparib 20 µM, 100% = cells with rucaparib alone
[16] = at 0.0195 µM, OCI-P5x cells, without rucaparib
[17] = at 0.0781 µM, OCI-C5x cells, with rucaparib 10 µM, 100% = cells with rucaparib alone
[18] = at 0.0781 µM, OCI-C5x cells, without rucaparib
[19] = at 0.0781 µM, OCI-P5x cells, with rucaparib 20 µM, 100% = cells with rucaparib alone
[20] = at 0.0781 µM, OCI-P5x cells, without rucaparib
[21] = at 0.313 µM, OCI-C5x cells, with rucaparib 10 µM, 100% = cells with rucaparib alone
[22] = at 0.313 µM, OCI-C5x cells, without rucaparib
[23] = at 0.313 µM, OCI-P5x cells, with rucaparib 20 µM, 100% = cells with rucaparib alone
[24] = at 0.313 µM, OCI-P5x cells, without rucaparib
[25] = at 1.25 µM, OCI-C5x cells, with rucaparib 10 µM, 100% = cells with rucaparib alone
[26] = at 1.25 µM, OCI-C5x cells, without rucaparib
[27] = at 1.25 µM, OCI-P5x cells, with rucaparib 20 µM, 100% = cells with rucaparib alone
[28] = at 1.25 µM, OCI-P5x cells, without rucaparib
[29] = at 5 µM, OCI-C5x cells, with rucaparib 10 µM, 100% = cells with rucaparib alone
[30] = at 5 µM, OCI-C5x cells, without rucaparib
[31] = at 5 µM, OCI-P5x cells, with rucaparib 20 µM, 100% = cells with rucaparib alone
[32] = at 5 µM, OCI-P5x cells, without rucaparib

CO[C@H]1C[C@H]2CC[C@@H](C)[C@@](O)(O2)C(=O)C(=O)N2CCCC[C@H]2C(=O)O[C@H]([C@H](C)C[C@@H]2CC[C@H](OP(C)(C)=O)[C@H](OC)C2)CC(=O)[C@H](C)/C=C(\C)[C@@H](O)[C@@H](OC)C(=O)[C@H](C)C[C@H](C)/C=C/C=C/C=C/1C
viability [1]: 115% | viability [2]: 103% | viability [3]: 79.2% (active) | viability [4]: 65.5% (active) | viability [5]: 102% | viability [6]: 97.3% (active) | viability [7]: 77.8% (active) | viability [8]: 59.6% (active) | viability [9]: 97.3% (active) | viability [10]: 90.1% (active) | viability [11]: 76.6% (active) | viability [12]: 61.2% (active) | viability [13]: 103% | viability [14]: 93.1% (active) | viability [15]: 76.4% (active) | viability [16]: 63% (active) | viability [17]: 103% | viability [18]: 96.7% (active) | viability [19]: 76.7% (active) | viability [20]: 60.3% (active) | viability [21]: 108% | viability [22]: 95.8% (active) | viability [23]: 75.8% (active) | viability [24]: 60.4% (active) | viability [25]: 104% | viability [26]: 94.5% (active) | viability [27]: 82.1% (active) | viability [28]: 60.8% (active) | viability [29]: 114% | viability [30]: 102% | viability [31]: 74.3% (active) | viability [32]: 59.8% (active)

C=C1/C(=C/C=C2\CCC[C@@]3(C)[C@H]2CC[C@H]3[C@H](C)/C=C/[C@@H](C)C(C)C)C[C@H](O)C[C@@H]1O
viability [1]: 99.9% (active) | viability [2]: 95% (active) | viability [3]: 101% | viability [4]: 100% | viability [5]: 97.2% (active) | viability [6]: 100% (active) | viability [7]: 105% | viability [8]: 99.9% (active) | viability [9]: 94% (active) | viability [10]: 104% | viability [11]: 105% | viability [12]: 102% | viability [13]: 103% | viability [14]: 100% | viability [15]: 102% | viability [16]: 102% | viability [17]: 97.1% (active) | viability [18]: 100% | viability [19]: 105% | viability [20]: 101% | viability [21]: 96.7% (active) | viability [22]: 96.6% (active) | viability [23]: 107% | viability [24]: 104% | viability [25]: 101% | viability [26]: 102% | viability [27]: 98.4% (active) | viability [28]: 103% | viability [29]: 120% | viability [30]: 111% | viability [31]: 111% | viability [32]: 103%
